# Screening results from PubChem.
# Most compounds without a hit are left out; they make up all but 15% or so of the library.
# 12-LOX inh: Primary qHTS assay for inhibitors of human arachidonate 12S-lipoxygenase (ALOX12): Round 2. Polyunsaturated fatty acid lipoxygenase ALOX12 (Homo sapiens), P18054. purified 12hLO, xylenol orange hydroperoxide absorbance. Potency, µM (highest dose often 108 µM), actives largely listed as inhibitors. 1.1% of 580,000 active. AID 1671190, 2021
# Target sequence (P18054 whole entry, looked up): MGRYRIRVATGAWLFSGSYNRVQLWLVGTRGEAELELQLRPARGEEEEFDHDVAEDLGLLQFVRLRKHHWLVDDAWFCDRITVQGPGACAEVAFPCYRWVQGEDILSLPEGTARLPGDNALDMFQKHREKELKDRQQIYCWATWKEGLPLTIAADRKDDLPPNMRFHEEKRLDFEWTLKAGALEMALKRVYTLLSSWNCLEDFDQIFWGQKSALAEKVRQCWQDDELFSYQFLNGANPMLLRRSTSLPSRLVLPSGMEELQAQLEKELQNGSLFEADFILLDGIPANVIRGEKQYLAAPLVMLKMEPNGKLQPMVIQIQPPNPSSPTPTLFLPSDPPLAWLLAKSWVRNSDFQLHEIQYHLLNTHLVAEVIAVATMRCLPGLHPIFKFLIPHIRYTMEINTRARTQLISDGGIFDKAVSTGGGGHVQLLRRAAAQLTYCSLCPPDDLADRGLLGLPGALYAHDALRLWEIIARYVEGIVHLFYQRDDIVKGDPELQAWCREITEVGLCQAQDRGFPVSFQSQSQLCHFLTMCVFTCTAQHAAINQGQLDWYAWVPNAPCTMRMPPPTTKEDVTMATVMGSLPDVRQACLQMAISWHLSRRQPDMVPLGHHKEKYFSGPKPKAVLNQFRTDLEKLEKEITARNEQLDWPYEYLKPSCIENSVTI
#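 Hydroperoxide product was detected by ferrous iron/xylenol orange as the 573 to 405 nm absorbance ratio. Arachidonic acid at 40 uM (final) was turned over for 30 min at room temperature by 150 nM human 12hLO, pH 7.0 Hepes buffer, after 15 min compound preincubation.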
# RORg inh: qHTS for inhibitors of ROR gamma transcriptional activity; Nuclear receptor ROR-gamma (Mus musculus), P51450; Drosophila S2 Gal4-RORgamma UAS-luciferase reporter, 20 h; Potency, µM (doses to about 53.6 µM), usual class: inhibitors; 5.4% of 310,000 active; AID 2551, 2010; also: nearly all actives have a fitted effect of over 60% in size
#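 In this cell-based reporter format, copper sulfate (700 uM final) drives Gal4–ROR gamma fusion expression from a metallothionein promoter in Drosophila Schneider cells; compounds preincubated 1 hr, reporter read after 20 hr at ambient temperature.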
# Gal4-VP16 FLuc: VP16 counterscreen qHTS for inhibitors of ROR gamma transcriptional activity; Drosophila S2 Gal4-VP16 UAS-luciferase, luminescence, 20 h; Potency, µM (top dose mostly 53.6 µM), hits mostly inhibitors; 3.5% of 310,000 active;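 also: Gal4-VP16 expression switched on by copper sulfate through the metallothionein promoter; nearly all actives have a fitted effect of over 50% in size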
# ELG1 repair inh: qHTS screen for small molecules that inhibit ELG1-dependent DNA repair in human embryonic kidney (HEK293T) cells expressing luciferase-tagged ELG1 | HEK293T ELG1-luciferase reporter, luminescence, 16 h; DNA damage induced by 5-fluorouridine | Potency, µM (top dose mostly 46.1 µM), hits mostly inhibitors | 2.3% of 330,000 active; also: nearly all actives have a fitted effect of over 55% in size
#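 Reporter activity after DNA damage by 5-fluorouridine is monitored. Compound-treated cells incubate 16 hr at 37 °C, then ONE-Glo is added for 30 min before luminescence reading.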
# DT40 TDP1 CPT: qHTS for Inhibitors of human tyrosyl-DNA phosphodiesterase 1 (TDP1): qHTS in cells in presence of CPT; 12% of 420,000 active; chicken DT40 Tdp1-/-;hTDP1 cells + 20 nM CPT, ATP luminescence, 48 h; Potency, µM (highest dose often 46.2 µM), actives largely listed as inhibitors; also: nearly all actives have a fitted effect of over 55% in size
#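 Cell growth measured by CellTiter-Glo luminescence after a minimum 48 h, 37 C compound exposure with 20 nM CPT in Tdp1-knockout DT40 cells stably expressing hTDP1, seeded 400/well; qHTS titration format.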
# DT40 TDP1 no CPT: qHTS for Inhibitors of human tyrosyl-DNA phosphodiesterase 1 (TDP1): qHTS in cells in absence of CPT | 15% of 420,000 active | Potency, µM (top dose mostly 46.2 µM), usual class: inhibitors | DT40 Tdp1-/- hTDP1 cells, no CPT, ATP luminescence, 48 h; also: nearly all actives have a fitted effect of over 55% in size
#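 Luminescent ATP content (CellTiter-Glo) served as the growth readout. Knockout chicken DT40 cells expressing human TDP1 were exposed to compounds without camptothecin for a minimum 48 hr at 37 °C.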
# A number is an active result; . = inactive; ? = inconclusive; / = not tested or not shown; [ ] = remark or other dose. Calls follow the shape of the dose curve; as a rule, active = well fitted curve in the direction sought with a large enough effect; inconclusive = small, poorly fitted or top-dose-only effect, or another doubt; inactive = no such curve, though single readings can be large; an effect the other way counts as inactive or inconclusive.
SMILES,12-LOX inh,RORg inh,Gal4-VP16 FLuc,ELG1 repair inh,DT40 TDP1 CPT,DT40 TDP1 no CPT
Cc1ccc(S(=O)(=O)N2CCCC(C(=O)NCc3cccnc3)C2)cc1Cl (configuration not stated),.,?,.,.,.,?
COc1cccc(NC(=O)c2cc(-c3ccncc3)nc3c(C)cc(C)cc23)c1,.,.,.,?,?,23.1µM
O=C(COC(=O)c1cc2c(F)cccc2s1)NCC1CCCO1 (configuration not stated),.,/,/,/,/,/
O=C(C1CCC(CNS(=O)(=O)c2cccs2)CC1)N1CCN(c2ccc(Cl)cc2)CC1 (configuration not stated),?,.,?,?,6.5µM,4.1µM
Cc1nc(-c2cnccn2)n(CC(=O)Nc2cccc(Cl)c2)c(=O)c1C,.,/,/,/,/,/
O=C(Nc1ccccc1Cl)c1nc2ccccc2nc1N1CCCCC1,.,/,/,/,/,/
Cc1ccccc1OCC(=O)Nc1ccccc1N1CCOCC1,.,.,.,?,.,10.3µM
CCC(=O)N1CCN(c2ccccc2NC(=O)c2ccc(C#N)cc2F)CC1,.,/,/,/,/,/
O=C(Nc1ccccc1N1CCCC1)C1=COCCO1,.,/,/,.,.,.
COc1cccc(/C=N/NC(=O)CSc2ccccc2C)c1O,.,0.71µM,0.79µM,.,1.2µM,1.3µM
O=C(CCC1CCCCC1)NCCN1C2=NC[C@H](Cc3ccccc3)N2C[C@H]1Cc1ccc(O)cc1,.,.,?,.,21µM,18µM
CC1CN(S(=O)(=O)c2cccc(C(=O)N(CCc3ccccc3)Cc3ccccc3)c2)CC(C)O1 (configuration not stated),/,/,/,?,7.3µM,5.8µM
CCOc1cccc(C(=O)NCc2nc(-c3cccs3)no2)c1,.,/,/,/,/,/
COc1ccc(/C=N/NC(=O)c2ccc3c(c2)OCO3)cc1,.,.,.,?,.,.
CCCC(=O)Nc1ccc2oc(-c3ccc(F)cc3)nc2c1,.,/,/,/,/,/
CNC(=O)C1(N2CCC[C@H]2C(=O)N(C)CCN(C)C)CCC1,.,/,/,/,/,/
Cc1ccc(C(=O)NCC(c2ccc3c(c2)OCO3)N2CCOCC2)cc1C (configuration not stated),.,/,/,/,21µM,10µM
CC(C)Oc1ccc(CN2CCC2(C)C(=O)Nc2cnc3ccccc3c2)cc1 (configuration not stated),.,/,/,/,18.4µM,?
O=C(Nc1cccc(Cl)c1)c1nc[nH]c1C(=O)Nc1ccccc1F,.,/,/,/,4.11µM,7.31µM
Cc1ccc2nc(-c3ccc(N/C(N)=N/c4nc(C)cc(C)n4)cc3)sc2c1,.,/,/,/,/,/
CCOC(=O)C(C)(C)Sc1ncnc2nc[nH]c12,.,.,.,.,?,.
Cc1ccc2nc(-c3ccc(NC(=S)NCC(C)(C)CN(C)C)cc3)sc2c1,.,/,/,/,6.5µM,6.5µM
C=CCn1c(O)c(N=NC(=O)CNC(=O)c2ccco2)c2ccccc21,.,.,.,.,6.51µM,4.11µM
CCc1ccccc1NC(=O)c1ccc2c(Cl)c3c(nc2c1)CCCC3,.,/,/,/,/,/
COCCNC(=S)N/N=C(\C)c1ccc(C)c([N+](=O)[O-])c1,?,3.5µM,4µM,.,1.3µM,1.5µM
SMILES,12-LOX inh,RORg inh,Gal4-VP16 FLuc,ELG1 repair inh,DT40 TDP1 CPT,DT40 TDP1 no CPT
Oc1ccc(Cl)cc1C1=Nc2ccccc2N=C(c2ccccc2)C1,.,/,/,/,?,?
COc1ccc(C2=Nn3c(nnc3-c3ccc(OC)c(OC)c3)SC2)cc1,/,.,.,/,/,/
O=C(C[C@H]1C/C=C\CC[C@H](Cc2ccc(F)cc2)C(=O)OC[C@H]2CCCN2C1=O)N[C@@H](CO)Cc1ccccc1,.,/,/,.,?,15µM
O=C(c1ccccc1)N1CCC2(CC(c3cccc(C(F)(F)F)c3)=NO2)C1 (configuration not stated),.[6.33 µM],/,/,/,/,/
O=C(Nc1ccc(OC(F)(F)F)cc1)C1CCCN(C(=O)c2ccc(Cl)cc2)C1 (configuration not stated),.,/,/,?,16µM,12µM
Nc1nc(=S)c2ncn(C3OC(CO)CC3O)c2[nH]1 (configuration not stated),?,/,/,/,.,11.6µM
Cc1oc2ccn(Cc3ccc(F)cc3)c(=O)c2c1C(=O)N1CCN(c2ccccn2)CC1,.,/,/,/,/,/
Cc1ccc(NC(=O)N2CC(c3nnc(-c4ccncc4)o3)C3(CCOCC3)C2)cc1 (configuration not stated),.,/,/,/,/,/
CCc1ccc(C(=O)CN(C#N)c2nc(C)cc(C)n2)cc1,.,11.2µM,.,.,?,?
CC(=O)N=c1sc2nc3ccccc3nc2n1N(C(C)=O)C(C)=O,?,10µM,?,.,.,.
COc1cccc(C(=O)N2CCC3(CC2)NC(=O)N(Cc2ccccc2)C3=O)c1,.,/,/,/,/,/
N#CC1=C(N)OC2=C(C(=O)CC(c3ccccc3)C2)C1c1cccc(F)c1 (configuration not stated),35.5µM,/,/,/,/,/
CC(=O)Nc1cc(-c2ccccc2)ccc1O,?,.,?,.,20.6µM,?
CCCNC(=O)C[C@@H]1CCN(S(=O)(=O)c2c(C)noc2C)C[C@@H]1CC,.,/,/,/,/,/
CCC(=O)Nc1ccc(NC(=O)c2ccco2)c(OC)c1,.,.,.,?,.,.
CCCC1=Nc2cc(C(=O)NCc3ccc(OC)cc3)ccc2Sc2ccc(C)cc21,.,/,/,/,15µM,9.2µM
Cc1cc(C)c2ccc(/C=N/O)nc2c1O,?,3.16µM,6.31µM,.,.,.
COc1ccc(NC(=O)CSc2ccc(-c3ccco3)nn2)cc1OC,.,.,.,.,16µM,10µM
O=C1C(c2ccc(F)cc2)N(CCc2ccc(Cl)cc2)C(=O)CN1C1CCCCC1 (configuration not stated),?,/,/,/,16µM,21µM
COCCn1c(=S)[nH]c2sc3c(c2c1=O)CCCC3,?,4µM,2.2µM,?,.,.
Cc1ccc(-c2cnc(CCC(=O)N(C)C(C)c3ccc(S(C)(=O)=O)cc3)o2)cc1C (configuration not stated),.,/,/,/,/,/
CSC1=N/C(=C\c2cccc(Cl)c2)C(=O)N1N(C)C,.,.,.,.,?,21µM
CC1CN(c2ccc([N+](=O)[O-])cc2C#N)CC(C)O1 (configuration not stated),.,.,.,?,.,.
